In PubChem BioAssay:

What follows are molecules tested against Fibroblast growth factor 10 (Homo sapiens) (UniProt O15520) (assay: FGF10 binders on small-molecule microarrays, primary screen, biochemical, small-molecule microarray, 635 nm fluorescence (AID 1102)). Settings: FGF10 binding, fluorescence 635 nm, higher = more signal.
Sequence of Fibroblast growth factor 10 (Homo sapiens) (O15520 whole entry, looked up): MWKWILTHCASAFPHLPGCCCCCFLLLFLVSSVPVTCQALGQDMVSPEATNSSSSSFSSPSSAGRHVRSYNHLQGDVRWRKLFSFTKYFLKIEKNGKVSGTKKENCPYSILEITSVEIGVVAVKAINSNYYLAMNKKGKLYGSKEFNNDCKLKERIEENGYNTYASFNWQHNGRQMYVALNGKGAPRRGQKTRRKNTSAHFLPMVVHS

| SMILES | composite z-score |
| --- | --- |
| COc1ccc([Si](C)(C)[C@H]2[C@H](CC(=O)N3CCC[C@H]3CO)O[C@@]3(C(=O)N(Cc4cccc(N5C(=O)COc6ccccc65)c4)c4ccccc43)[C@@H]2C)cc1 | 0.369 |
| CC(=O)OC[C@H]1O[C@H](C#CCCCc2ccccc2)C=C[C@@H]1OC(C)=O | 0.687 |
| CC(C)[C@H](NC(=O)OC(C)(C)C)[C@@H](O)CC(=O)OC(C)(C)C | -0.658 |
| COCCCNC(=O)[C@]1(CCC(=O)OC(C)(C)C)N=C(c2ccc(OCCCO)cc2)O[C@@H]1c1ccccc1N=[N+]=[N-] | 1.29 |
| C[C@@H]1C=CCC(=O)OC[C@H](C)C(=O)N[C@@H](C)C(=O)OC1 | 0.336 |
| COC(=O)[C@@]1(Cc2ccc(F)cc2)[C@H]2c3cc(C(=O)N(C)C)n(Cc4ccc(OC)c(OC)c4)c3C[C@H]2CN1C(=O)c1ccccc1 | 0.495 |
| CCCCCN1CC=CC23O[C@@H]4C=CCOC(=O)[C@@H]4[C@H]2C(=O)N(CCCCCCO)[C@@H]3C1=O (some centres not stated) | -0.655 |
| COc1ccc(O[C@H]2C=C[C@@H](c3ccccc3)O[C@@H]2COC(=O)CCC(C)=NO[C@H](C)c2cn([C@@H]3COC[C@H]3O)nn2)cc1 | 0.39 |
| C#C[C@@H]1Oc2ccccc2S(=O)(=O)N2CCC[C@H]12 | 0.111 |
| CC(C)(C)OC(=O)CC[C@]1(C(N)=O)COC(c2ccc(OCCCO)cc2)=N1 | 1.34 |
| COc1ccc(O[C@H]2C=C[C@@H](c3ccccc3)O[C@@H]2COC(=O)CCC(C)=NOC[C@@H](C)[C@H](OCc2ccccc2)C(C)C)cc1 | -0.433 |
| Cc1ccc(F)cc1S(=O)(=O)N[C@@H]1CCN(Cc2ccc(CC(C)C)cc2)C1 | -0.253 |
